Measurements as given in PubChem BioAssay AID2012 (Sanford-Burnham Center for Chemical Genomics, 2009).
Hit rate of the full screen: of about 290,000 compounds, about 2,700 (0.93%) were called active. The rule behind the calls is not given here. For the sample, actives were picked, then their nearest neighbours and some compounds at random.

Target: Eukaryotic translation initiation factor 4H (Homo sapiens) (UniProt Q15056)
Experiment: human eIF4H binding inhibitors, primary screen, translation initiation inhibitor project, biochemical, uHTS, fluorescence polarization (AID 2012);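 note: calls also rest on retests at 20 µM and on dose response follow-up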
Conditions: eIF4H fluorescence polarization binding assay, stronger effect = higher value

| Structure (SMILES) | inhibition (at 35 µM) | inhibition (confirmation average, at 20 µM) |
| --- | --- | --- |
| Cn1c(=O)n(C)c2cc(C(=O)Nc3ccc4c(c3)OCO4)ccc21 | -6.6% (inactive) | – |
| CCOc1ccccc1NC(=O)CCc1nnc2ccc(NCc3ccco3)nn12 | 13.1% (inactive) | – |
| CCN(CC)CCOc1ccc2c(c1)C(=NNC(=O)c1ccccn1)c1cc(OCCN(CC)CC)ccc1-2 | -3% (active) | 83.6% |
| O=C(Cc1ccccc1)n1nc(-c2ccccc2)nc1NCc1ccco1 | -6.8% (inactive) | – |
| O=C(Nc1ccc2c(c1)OCO2)c1sc2cc(Cl)ccc2c1Cl | -4% (inactive) | – |
| CCOc1cccc(=O)c2c(C)n(CC3CCCO3)c(C)c12 (centres undefined) | 79.5% (active) | – |
| C=CCNc1nnc(SCC(=O)N2CCCCC2)c2ccccc12 | 85.7% (active) | 54.5% |
| COc1ccc(Cl)cc1CSc1ncn[nH]1 | -9.7% (inactive) | – |
| CC(=O)NS(=O)(=O)c1ccccc1 | -6.2% (inactive) | – |
| S=C(NCc1ccco1)Nc1ccc2c(c1)OCCO2 | -2.7% (active) | 51.4% |
| Cc1cc(C)c2nc(-c3ccco3)cc(C(=O)O)c2c1 | 103% (active) | – |
| Cc1c(C2=CCN(S(=O)(=O)c3ccc(Cl)cc3)CC2)c2ccccc2n1C | 91.5% (active) | 99.6% |
| O=C(Nc1ncc2c(n1)-c1ccccc1OC2)c1ccc(Cl)cc1 | -10.3% (inactive) | – |
| Cc1ccc(-n2ncc3c2CC(C)(C)CC3NC(=O)Cc2c(C)noc2C)cc1 (centres undefined) | 5.3% (inactive) | – |
| CCOc1ccc(N(C)Cc2cc(=O)oc3ccc(OC)cc23)cc1 | 4.8% (inactive) | – |
| CCCCc1nc2cc(C(=O)N3CCCCC3CCO)ccc2o1 (centres undefined) | -1.1% (inactive) | – |
| COc1ccc(NS(=O)(=O)c2ccc(N3CCOCC3)c(NC(=O)c3ccccc3Br)c2)cc1 | -4.7% (inactive) | – |
| O=C(COc1ccc(/C=N/NC(=O)c2ccc(O)cc2)cc1)Nc1ccc([N+](=O)[O-])cc1 | -1.7% (active) | 85.6% |
| C/C(=N\NC(=O)COc1ccc(C)cc1[N+](=O)[O-])c1ccc2c(c1)OCCO2 | -2.1% (inactive) | – |
| O=C(CCS(=O)(=O)c1ccc(Br)cc1)NCCc1ccc(Cl)cc1 | 86.1% (active) | 67.7% |
| CS(=O)(=O)c1sc2nc(-c3ccccc3)cc(-c3ccccc3)c2c1N | 98.5% (active) | – |
| O=C(CNC(=O)c1ccc(Br)o1)NCC1CCCO1 (centres undefined) | -11.8% (inactive) | – |
| O=C(CSc1ncn[nH]1)N/N=C/c1ccc(F)cc1 | -1.2% (inactive) | – |

| Structure (SMILES) | inhibition (at 35 µM) | inhibition (confirmation average, at 20 µM) |
| --- | --- | --- |
| CN1/C(=c2/s/c(=C3/C(=O)N(c4ccccc4)NC3=Nc3ccccc3)n(C)c2=O)C(C)(C)c2ccccc21 | 75.5% (active) | – |
| O=C(NC(=S)Nc1ccc(S(=O)(=O)N2CCOCC2)cc1)c1ccccc1[N+](=O)[O-] | 6.8% (inactive) | – |
| COc1ccccc1NC(=O)N1CCCC1C(=O)NCc1cccs1 (centres undefined) | -15.4% (inactive) | – |
| Nc1nc(-c2ccccc2)cc(-c2ccccc2)n1 | 0.4% (inactive) | – |
| Cc1ccsc1-c1cc(C(=O)O)c2c(ccc3ccccc32)n1 | 30.1% (inactive) | – |
| Cc1ccc(S(=O)(=O)NC(=O)c2cccc(C)c2)cc1 | -5% (inactive) | – |
| COc1ccc(Cc2nnc(NC(=O)c3ccc(OC)cc3OC)s2)cc1 | 4.9% (inactive) | – |
| O=C(Nc1ccccc1)C1CCN(C(=O)c2ccc(Br)cc2)CC1 | -11% (inactive) | – |
| Cc1nc(C)c(-c2nnc(-c3cccc(S(=O)(=O)N(C)C)c3)o2)cc1C(=O)NN | -1.3% (inactive) | – |
| O=C(NCCCc1ccccc1)C(=O)NCC1OCCN1S(=O)(=O)c1ccccc1 (centres undefined) | -4.1% (inactive) | – |
| O=C(c1cccs1)N(C(=O)c1cccs1)c1ccccn1 | -8.6% (inactive) | – |
| CN1CCN(C(=O)c2ccc(NS(=O)(=O)c3ccccc3)cc2)CC1 | -6.4% (inactive) | – |
| O=C(Nc1ccc(Cl)cc1)c1cccc(OC(=S)N2CCOCC2)c1 | -8.8% (inactive) | – |
| COc1cccc(Nc2ncccc2C(=O)O)c1 | -3.4% (inactive) | – |
| Cc1cc(NC(=O)[C@H](C)NC(=O)c2ccco2)ccc1Br | -0.5% (inactive) | – |
| COC(OC)c1ccnc(SCc2ccccc2Cl)n1 | 2% (inactive) | – |
| COc1ccc(S(=O)(=O)N2CCOC2CNC(=O)C(=O)NCc2ccncc2)cc1C (centres undefined) | -2.1% (inactive) | – |
| CCCc1ccc(OCC(O)CN2CCN(CCO)CC2)cc1 (centres undefined) | -2.4% (inactive) | – |
| C#CCOc1ccccc1/C=C1/C(=O)ON=C1C | -20.1% (inactive) | – |
| COc1ccc(C)cc1Nc1nc(C)nc2c1oc1ccccc12 | -11.2% (inactive) | – |
| CCNCc1cc2cc(C)ccc2[nH]c1=O | 24% (inactive) | – |
| NC(=O)c1ccc(Nc2ccc3nonc3c2[N+](=O)[O-])cc1 | -14.2% (inactive) | – |
| CC1CSc2nnc(CCc3ccccc3)n21 (centres undefined) | -1.5% (inactive) | – |

| Structure (SMILES) | inhibition (at 35 µM) | inhibition (confirmation average, at 20 µM) |
| --- | --- | --- |
| COc1cccc(/C=N/NC(=O)CNC(=O)c2ccc(S(=O)(=O)N3CCOCC3)cc2)c1OC | 7.4% (inactive) | – |
| COc1ccc(N2CCN(C(=S)Nc3ccc(S(N)(=O)=O)cc3)CC2)cc1 | -13.4% (inactive) | – |
| O=C(CN(C(=O)CCC(=O)Nc1nccs1)c1ccc(F)cc1)NCc1ccc2c(c1)OCO2 | -1.4% (inactive) | – |
| Cc1cc(=O)n2[nH]c(-c3cccc(Cl)c3)cc2n1 | -7.1% (inactive) | – |
| O=C(NCCN1CCOCC1)c1ccc(/C=C2\Sc3ccccc3N(Cc3ccc(F)cc3)C2=O)cc1 | -7.3% (inactive) | – |
| O=C(OCc1ccc(-c2ccccc2)cc1)c1cccc(O)c1 | -0.5% (inactive) | – |
| O=[N+]([O-])c1cc([N+](=O)[O-])c(Oc2cc(F)cc(F)c2F)cc1NN1CCCCC1 | 0.2% (inactive) | – |
| O=C(NCc1ccccc1Cl)C1CCN(S(=O)(=O)c2cccc3nonc23)CC1 | 9.7% (inactive) | – |
| Cc1cc(F)ccc1S(=O)(=O)N1CCCOC1CNC(=O)C(=O)NCCC1=CCCCC1 (centres undefined) | -0.8% (inactive) | – |
| C=CCOc1ccc(C(=O)Nc2ccccc2C(=O)N2CCCC2)cc1 | 0.5% (inactive) | – |
| Cc1cccc(NC(=O)CN2C(=O)c3ccccc3C2=O)c1C | 9.4% (inactive) | – |
| CNC(=S)N1CCC(NC(=O)C(Cc2ccc(F)cc2)NC(C)=O)CC1 (centres undefined) | 63.8% (active) | – |
| COc1ccc(Nc2ccc([N+](=O)[O-])cn2)cn1 | 82% (inactive) | 20.1% |
| Fc1cc(F)c2nc(Nc3nc4c(F)cccc4s3)sc2c1 | 11.5% (inactive) | – |
| COCc1c(C(=O)N/N=C(\C)c2ccncc2)nnn1-c1nonc1N | 1.9% (inactive) | – |
| Cc1nn(Cc2ccccc2)c(C)c1NS(=O)(=O)c1ccccc1 | -5.2% (inactive) | – |
| COc1ccccc1C(=O)COC(=O)CNS(=O)(=O)c1ccc(NC(C)=O)cc1 | -9.9% (inactive) | – |
| Cc1ccc(-n2nc3ccc(NC(=O)/C=C/c4ccco4)cc3n2)cc1C | 71.7% (active) | 73.8% |
| NS(=O)(=O)c1ccc(NC(=O)COC(=O)c2ccco2)cc1 | -10.4% (active) | 80.1% |
| O=C(CSCc1ccccc1)N1CCc2ccccc21 | 2.4% (inactive) | – |
| CC(=O)N1c2ccc(S(=O)(=O)N(C)CC(=O)N(C)Cc3ccccc3)cc2CC1C (centres undefined) | 2.8% (inactive) | – |
| O=C(N/N=C/c1cc(Cl)cc([N+](=O)[O-])c1O)C(O)(c1ccccc1)c1ccccc1 | 1.2% (inactive) | – |
| COc1ccc(-c2nonc2NC(=O)c2oc3ccc(F)cc3c2C)cc1OC | -3.8% (inactive) | – |

| Structure (SMILES) | inhibition (at 35 µM) | inhibition (confirmation average, at 20 µM) |
| --- | --- | --- |
| CC(c1ccccn1)N(C)C(=O)c1ccc2nc(Cc3cccc(Cl)c3)oc2c1 (centres undefined) | -0.5% (inactive) | – |
| O=[N+]([O-])c1ccccc1/C=C/CN1CCCC(CO)C1 (centres undefined) | -4.3% (inactive) | – |
| O=C(COC(=O)c1cccs1)NCc1cccs1 | -7.5% (inactive) | – |
| O=[N+]([O-])c1cc(Cl)cc(/C=N/NC(=S)Nc2cc(S(=O)(=O)N3CCOCC3)ccc2Cl)c1O | 89.6% (active) | – |
| CCCOc1ccc(/C=N/NC(=O)C2CC2)c(OCCC)c1 | -12.1% (inactive) | – |
| COc1ccc(C(=S)Nc2ccccc2)cc1 | -0.5% (inactive) | – |
| CN(C(=O)c1cc2c(=O)n3ccccc3nc2s1)C1CCCCC1 | -4.1% (inactive) | – |
| CCC(C(=O)NC1CCCC1)N(C(=O)Cn1nnc(-c2ccc(C)o2)n1)c1ccc(OC)c(OC)c1 (centres undefined) | 5.7% (inactive) | – |
| Cc1cc(NC(=O)CCC(=O)N(CC(=O)NC2CCCC2)c2ccc(F)cc2)no1 | -1.3% (inactive) | – |
| CC(C)(C)C(=O)OCc1nc(-c2ccc(O)c(O)c2)cs1 | 1.2% (inactive) | – |
| Cc1ccc(C(C[N+](=O)[O-])c2c(C)cc3ccccn23)cc1 (centres undefined) | 54.1% (active) | 84.9% |
| CC(=O)NCCNC(=O)c1cc(-c2cccc3ccccc23)nc2ccccc12 | 0.8% (inactive) | – |
| COc1ccc(C2NC(=O)c3ccccc3N2)cc1 (centres undefined) | 7.1% (inactive) | – |
| CN(CCOc1ccccc1)C(=O)c1cc(COc2c(F)cccc2F)on1 | -0.6% (inactive) | – |
| COc1cc(C(=O)N2CCN(C)CC2)cc(OC)c1OC | -6.9% (inactive) | – |
| CCOC(=O)c1sc2nc(CSc3ccccc3)[nH]c(=O)c2c1C | 2.6% (inactive) | – |
| CCCCCCc1cc2cc(-c3nnc(-c4ccccc4)o3)c(=O)oc2cc1O | 70.4% (active) | – |
| COc1ccccc1C(=O)N/C(=C/c1ccco1)C(=O)Nc1ccc(C(=O)O)cc1 | 59.8% (active) | 65.3% |
| CCCSc1nc(NCc2ccco2)c2c3c(sc2n1)COC(C)(CC)C3 (centres undefined) | 4.7% (inactive) | – |
| O=C(NCc1ccccn1)c1ccc2nc(-c3ccco3)c(-c3ccco3)nc2c1 | 97% (active) | – |
| Cn1c(N)cc(-c2ccc(F)cc2)c(C#N)c1=O | -11% (active) | 108% |
| Cc1ccc(OCc2cc(C(=O)N(C)CCn3ccnc3C)no2)cc1C | -8.6% (inactive) | – |
| O=C(CCc1nnc2ccc(NCc3ccccc3Cl)nn12)NCC1CCN(C2CCCC2)C1 (centres undefined) | 13.5% (inactive) | – |
